The record followed here is PubChem BioAssay (NCATS).

Records with an inconclusive call do not appear. A call without a number means that no potency is given here. Activity calls are given as the source filed them. Calls follow the shape of the dose curve; as a rule, active = well fitted inhibition curve with a large enough effect; inconclusive = small, poorly fitted or top-dose-only effect; inactive = flat fitted curve, though single readings scatter.

Sequence of Calcium and integrin-binding protein 1 (Homo sapiens) (Q99828 whole entry, looked up): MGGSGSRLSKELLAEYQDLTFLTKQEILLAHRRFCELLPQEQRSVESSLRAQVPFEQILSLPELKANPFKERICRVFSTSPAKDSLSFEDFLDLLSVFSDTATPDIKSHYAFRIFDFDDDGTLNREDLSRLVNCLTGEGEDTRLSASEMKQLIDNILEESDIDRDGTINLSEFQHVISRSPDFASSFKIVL

For this assay, the target named is Calcium and integrin-binding protein 1 (Homo sapiens) (UniProt Q99828). Kind of assay: Primary qHTS for Identification of Calcium Integrin Binding Protein 1 (CIB1) Competitor (AID 1508620).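 Also: GST tagged CIB1 binding a fluorescein labelled alphaIIb integrin peptide tracer; top concentration of the series differs between compounds.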 The note with it: CIB1-GST / FITC-alphaIIb peptide fluorescence polarization; series mostly up to 114 µM. In a few lines:
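CIB1-GST (1 uM final) and compound incubated 15 min at room temperature before adding FITC-alphaIIb peptide tracer (100 nM final). Competition for binding read by fluorescence polarization (ex 480, em 540) after another 15 min at room temperature.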
A general note: In qHTS, concentration-response curves come from the screen itself.
For `CC(=O)Nc1sc2c(c1-c1ccc(N[S+](C)(=O)[O-])cc1)CCNC2`, the Potency entry is “inactive”.

Turning to `O=C(Nc1ccc2sccc2c1)Nc1nnc(-c2cccnc2)s1`, the Potency entry is “inactive”.

In the case of `CNc1oc(-c2ccc(F)cc2)nc1C#N`, the Potency entry is “inactive”.

As for `FC(F)(F)c1ccc(-c2ccc(CNc3nc(-c4ccccc4C(F)(F)F)nc4ccccc34)cc2)cn1`, the Potency result was “inactive”.

With `Cc1cc(C)nc(NC(=S)N2CCN(c3cc(Cl)cc(Cl)n3)CC2)c1`, the Potency result was “inactive”.

`O=C1CCCC2=C1C(c1cccc(Oc3ccccc3)c1)N=C(Nc1nc3ccccc3o1)N2` (stereo not given): the Potency entry was “inactive”.

In the case of `O=C(Nc1ccc2ccccc2c1)Nc1nnc(-c2ccncc2)s1`, the Potency entry was “inactive”.

For the molecule `Cn1nnnc1Sc1ncnc2scc(-c3ccc(C(=O)OC(C)(C)C)cc3)c12`, the Potency entry was “inactive”.

`Cc1ccc(OCCn2c(CCNC(=O)c3ccc(Br)cc3)nc3ccccc32)cc1`: the Potency result is “inactive”.

Consider `O=C(Nc1cccc(Cc2ccccc2)c1)c1ccc(-c2cccc([N+](=O)[O-])c2)o1`, for which the Potency entry was “inactive”.

As to `O=C1CCc2cc(S(=O)(=O)Nc3ccc(Cl)cc3)ccc2N1`, the Potency result is “inactive”.

On to `NC(=O)C1CCN(c2nc(-c3ccccc3C(F)(F)F)cs2)CC1`, for which the Potency result was “inactive”.

Take `Oc1ccc(CNc2ccc(F)cc2Cl)c2cccnc12`: the Potency result was “inactive”.

Turning to `O=C(OCc1c(-c2ccccc2)no[n+]1[O-])c1ccccc1`, the Potency entry is “inactive”.

As for `COc1cccc(C2=Nn3c(nnc3-c3ccccc3C)SC2)c1`, the Potency entry is “inactive”.

For the molecule `O=C(CNC(=O)c1ccc2n[nH]nc2c1)OC(C(=O)Nc1cc(C(F)(F)F)ccc1Cl)c1ccccc1` (stereo not given), the Potency entry is “inactive”.

On to `COc1cc(OC)c2c(c1)OC(=O)CC2c1ccc2c(c1)OCO2` (stereo not given), for which the Potency result is “inactive”.

As to `COC(=O)c1ccccc1NC(=O)c1ccc(F)cc1F`, the Potency result is “inactive”.

For the molecule `O=C(OCC#CCSc1nnc(-c2cccc3ccccc23)o1)c1csc2ccccc12`, the Potency result was “inactive”.

As for `Cc1noc(C)c1-c1ccc2ncnc(NCc3cc(F)cc(F)c3)c2c1`, the Potency entry is “inactive”.

Take `O=C(O)c1ccc(-c2ccc3ncnc(NCC4CCCO4)c3c2)o1` (stereo not given): the Potency result was “inactive”.

On to `CC(=O)c1ccc(N2CCN(S(=O)(=O)c3ccc4c(c3)CC(C)N4C(C)=O)CC2)cc1` (stereo not given), for which the Potency entry is “inactive”.

For the molecule `O=C(NNC(=O)c1cc2ccccc2[nH]1)OCc1ccccc1`, the Potency entry was “inactive”.

For the molecule `CCn1cnc2c(NCc3cccnc3)nc(C#N)nc21`, the Potency result was “inactive”.

For the molecule `COC(=O)c1ccc(O)c2ncc(N(C)C)cc12`, the Potency result is “inactive”.

On to `C#CCOc1cc(C2=Nn3c(nnc3-c3ccc(OCC(C)=O)cc3)SC2)ccc1OC`, for which the Potency entry is “inactive”.

Regarding `N#Cc1cccc(CSc2nc3ncc(Br)cc3[nH]2)c1`, the Potency entry was “inactive”.

Consider `Cc1cc2c(s1)c1cnn(Cc3ccccc3Br)c(=O)c1n2C`, for which the Potency entry is “inactive”.

As to `CCOC(=O)Nc1sc2c(c1C(N)=O)CCCC2`, the Potency result is “inactive”.

Take `O=C(O)c1ccc(S(=O)(=O)N[C@H](Cc2ccccc2)C(=O)O)cc1`: the Potency entry is “inactive”.

Consider `COc1cc(F)cc(F)c1[S+](=O)([O-])N1CCN([S+](=O)([O-])c2ccc3c(c2)OCCO3)CC1`, for which the Potency entry is “inactive”.

For `Cc1ccc(-c2ccc(=O)n(CC(=O)N(C)C(C)c3cccs3)n2)cc1` (stereo not given), the Potency entry is “inactive”.

With `O=C(O)c1ccc(O)c2ncc(NC3CCNCC3)cc12`, the Potency entry was “inactive”.

Turning to `Cn1nnnc1Sc1ncnc2scc(-c3ccccc3F)c12`, the Potency result is “inactive”.

For `CCOc1ccc(CCNC(=O)c2cc3c(s2)CCC3)cc1OCC`, the Potency entry is “inactive”.

Regarding `COc1ccc(Cn2c(C)nnc2-c2cnn(C)c2N)cc1OC`, the Potency entry was “inactive”.

As for `CN(C)c1ccc(-c2csc(N3CCC(C(N)=O)CC3)n2)cc1`, the Potency result is “inactive”.

For `Cc1cc(C)nc(NC(=S)N2CCN(c3ncccn3)CC2)c1`, the Potency entry was “inactive”.

As to `Cn1nnnc1Sc1ncnc2scc(-c3ccc(N)cc3)c12`, the Potency result was “inactive”.

As for `COc1ccc(NC(=O)C2=C(C)NC(Nc3nc4ccccc4o3)=NC2c2ccccc2Br)cc1` (stereo not given), the Potency entry is “inactive”.
